G9a block: blocks human histone lysine methyltransferase G9a; Potency, µM (titrated, usually from 102 µM), for the others: at the top dose activity, negative = inhibition, most hits filed as inhibitors; 350,000 compounds, 8.8% hits; AID 504332; G9a H3K9 monomethylation, AlphaScreen, 2 h; note: potency is the fitted concentration of half-maximal effect; % is set by controls: 0 for no effect and ±100 for the full control effect; nearly all actives have a fitted effect of over 75% in size
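G9a (20 nM) preincubated 15 min RT with compounds, then 500 nM biotinylated H3K9 peptide and 20 uM SAM added; 2 h RT reaction. Monomethyl-H3K9 product detected by AlphaScreen with anti-H3K9me1 antibody, streptavidin donor and anti-rabbit IgG acceptor beads.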
BAZ2B inh: blocks human BAZ2B. Q9UIF8. AlphaScreen BAZ2B-H3K14Ac peptide displacement. Potency, µM (doses to about 114 µM), for inactives: at the top dose activity change, negative = inhibition, actives largely listed as inhibitors. 360,000 compounds, 4.4% hits. AID 504333; note: potency is the fitted concentration of half-maximal effect; % is set by controls: 0 for no effect and ±100 for the full control effect; nearly all actives have a fitted effect of over 60% in size
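AlphaScreen luminescence quantifies BAZ2B engagement of H3K14Ac peptide; the protein and biotinylated peptide are both at 50 nM final, buffer PBS pH 7.4 with 0.01% Tween-20, all steps at room temperature.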
PI5P4Ka inh: blocks human PI5P4K alpha kinase activity; P48426; PI5P4Kalpha enzyme, ADP-Glo luminescence, 60 min; hits give low values; max response, %; 330,000 compounds, 1.2% hits; AID 652105; active = max response of -50% or lower; inconclusive = between -30% and -50%; inactive = -30% or higher; note: value at the top dose of about 77 µM; % is set by controls: 0 for no effect and ±100 for the full control effect
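ADP-Glo luminescence end-point read after a 60 min room-temperature kinase reaction of PI5P4Kalpha plus substrate, initiated with ATP at 5 microM final. Buffer: 0.038 M HEPES pH 7.4, EGTA, 0.1% CHAPS, 5% DMSO.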
PLK1 PBD block: PLK1 (human) polo-box domain binding inhibition | Potency, µM, inactives show max response, negative = inhibition, most hits filed as inhibitors | 360,000 compounds, 2.8% hits | P53350 | Plk1 PBD binding of FITC phosphopeptide, fluorescence polarization; note: potency is the fitted concentration of half-maximal effect; series mostly up to about 57 µM; % is set by controls: 0 for no effect and ±100 for the full control effect; nearly all actives have a fitted effect of over 65% in size
JMJD2A Tudor: inhibitors of human JMJD2A Tudor domain. AID 504339. 390,000 compounds, 4.4% hits. AlphaScreen JMJD2A-Tudor / H3K4me3 peptide binding. O75164. Potency, µM (top dose mostly 114 µM), for the others: at the top dose activity change, negative = inhibition, actives largely listed as inhibitors; note: potency is the fitted concentration of half-maximal effect; % is set by controls: 0 for no effect and ±100 for the full control effect; nearly all actives have a fitted effect of over 50% in size
HP1b binding inh: HP1-beta chromodomain-methylated histone interaction inhibition | AlphaScreen HP1-beta / biotin-H3K9me3 peptide binding | Potency, µM (doses to about 114 µM), without a hit: top-dose activity change, negative = inhibition, hits mostly inhibitors | 390,000 compounds, 0.56% hits | AID 540317; note: potency is the fitted concentration of half-maximal effect; nearly all actives have a fitted effect of over 70% in size
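HP1-beta protein (50 nM final) preincubated 30 min at room temperature with biotinylated H3(1-18)K9me3 peptide (50 nM) in PBS pH 7.4, 0.01% Tween-20, then compound added for 30 min. AlphaScreen streptavidin donor/nickel chelate acceptor beads (10 ug/mL final), 30 min dark, luminescence read.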
Starred values were filed as active, the others as inactive; ? = inconclusive; nt = no result given; [ ] = another dose, or the depositor's remark. Shown are actives, neighbours in structure and some others; about 12% of the full set was active somewhere. Unless noted, calls come from the whole dose curve; as a rule, active = well fitted curve in the direction sought with a large enough effect; inconclusive = small, poorly fitted or top-dose-only effect, or another doubt; inactive = no such curve, though single readings can be large; an effect the other way counts as inactive or inconclusive.

SMILES | G9a block | BAZ2B inh | PI5P4Ka inh | PLK1 PBD block | JMJD2A Tudor | HP1b binding inh
Cc1ccc(OCC(=O)N(C)CC(=O)NCc2ccco2)c(Br)c1 | 56.2µM* | 50.1µM* | ? | ? | 35.5µM* | ?
Cc1ccc(C(=O)O)cc1NC(=O)c1cccs1 | ? | 39.4% | nt | 0.4% | -11.2% | 35.0%
CN(C)CCN(C(=O)c1ccco1)c1nc2c(F)cc(F)cc2s1 | 0.2%[59 µM] | -8.7% | nt | nt | -16.2% | 20.4%
CN(/N=C/c1ccccc1O)C(=S)c1ccccc1 | nt | ? | 2.8 | -3.6% | ? | -5.0%
CN(Cc1cc([N+](=O)[O-])c2cccnc2c1O)C1CCCCC1 | 11.1%[59 µM] | 7.94µM* | nt | nt | nt | nt
CCCCn1c(C2CC(=O)N(c3ccc(OCC)cc3)C2)nc2ccccc21 (configuration not stated) | -28.6%[59 µM] | -11.5% | nt | nt | -1.7% | 23.9%
Cc1nn2c(=O)cc(COC(=O)c3ccc(NC(=O)COc4ccc(Cl)cc4)cc3)nc2s1 | 30.3%[59 µM] | -12.4% | nt | nt | -1.0% | 18.2%
COCCn1c(=O)c(-c2cc(F)cc(F)c2)nc2cnc(Oc3ccc(OC)cc3)nc21 | -9.6%[12.7 µM] | nt | nt | nt | nt | nt
O=C(CSc1ccsc1[N+](=O)[O-])NCc1ccccc1 | 50.1µM* | ? | ? | ? | -33.1% | 4.9%
Cc1ccc(C(=O)Cn2cncn2)cc1 | 50.1µM* | -23.5% | 7.0 | 4.7% | -28.5% | 4.0%
CCCCN1CN(S(=O)(=O)c2ccc(OC)cc2)c2nc3ccccc3nc21 | 35.5µM* | ? | 2.7 | -6.8% | -19.9% | 38.4%
O=C(Nc1c2c(nn1-c1ccccc1)CS(=O)C2)c1ccco1 (configuration not stated) | 41.3% | 2.0% | -2.9 | -7.0% | -18.5% | 7.3%
CC(C)(C)c1ccc(C(=O)CC(=O)c2cc(Cl)ccc2O)cc1 | 32.9%[12.7 µM] | -6.2% | 0.7 | -5.9% | -30.0% | 6.8%
COc1cc2c(C#N)c(N3CCN(C)CC3)nc(N)c2c(N)n1 | 50.1µM* | 4.2% | nt | nt | nt | nt
CC(C)(C)Cc1nnc(NS(=O)(=O)c2ccc(F)cc2)s1 | ? | nt | 5.0 | ? | -8.2% | 29.4%
NC(=O)c1ccc(NC(=O)CNCc2ccccc2Cl)cc1 | -35.6% | -1.0% | 3.0 | 2.0% | 3.9% | 37.2%
CCN(CC)c1ccc(NC(=O)C2CCCN(S(=O)(=O)c3cnc[nH]3)C2)c(C)c1 (configuration not stated) | 35.5µM* | -5.2% | 3.6 | ? | ? | -5.0%
O=C(N/N=C/c1c[nH]c2ccccc12)c1cc(-c2ccccc2)n[nH]1 | 4.7%[59 µM] | -37.8% | -3.9 | -4.7% | -31.0% | -5.6%
CCN(Cc1cc(=O)n2cc(Cl)c(C)c(Cl)c2n1)Cc1nc2ccccc2c(=O)[nH]1 | 50.1µM* | nt | -3.9 | -26.0% | -14.2%[57.1 µM] | -4.5%
Cc1oc2ccc(O)c(CN(C)Cc3ccccc3)c2c1C(=O)Nc1cccc(C(F)(F)F)c1 | -16.1%[59 µM] | -23.4% | nt | nt | -14.9% | 22.6%
CC1(C)C2CCC(C2)C1(C)NC(=O)CN1CCOCC1 (configuration not stated) | 10µM* | 50.1µM* | -2.0 | -9.2% | 31.6µM* | ?
COc1ccc2[nH]c3c(c2c1)CCN1C(=O)C(CC(=O)NCc2ccc(OC)c(OC)c2)C[C@H](C(=O)N2CCCCC2)[C@@]31CCc1ccccc1 (some centres not stated) | nt | nt | ? | 21.2µM* | ? | -6.7%
Cc1ccc(S(=O)(=O)N2CCC(C(=O)OCC(=O)NCc3ccco3)CC2)cc1C | -18.5%[59 µM] | -11.6% | 4.3 | -16.6% | -14.6% | -9.0%
Cc1ccc(NC(=O)CNCc2ccccc2)cc1Br | 7.94µM* | 50.1µM* | -9.6 | -12.7% | 0.794µM* | ?
O=C(c1cnccn1)N1CCC2(CCCN(Cc3ccncc3)C2)CC1 | 9.4%[12.7 µM] | nt | nt | nt | nt | nt
SMILES | G9a block | BAZ2B inh | PI5P4Ka inh | PLK1 PBD block | JMJD2A Tudor | HP1b binding inh
Oc1c(CN2CCc3ccccc3C2)cc(Cl)c2cccnc12 | 44.7µM* | 8.91µM* | -15.5 | 29.9µM* | 25.1µM* | 25.6%
Cc1ccc(SCc2nc(-c3ccc(C(=O)NCc4ccccc4Cl)cc3)oc2C)cc1 | 5.0%[59 µM] | -5.6% | nt | nt | 3.1% | 43.9%
COc1ccc(-c2ccc(SCC(=O)Nc3nnc(C)s3)nn2)cc1 | 8.6% | -16.2% | 2.4 | 1.2% | 1.4% | 38.5%
CN(C)S(=O)(=O)N1CCC(Oc2ccc(C(=O)N3CCCCCCC3)cc2)CC1 | ? | 56.2µM* | 29.1 | 0.2% | -5.1% | 23.4%
COc1ccc([N+](=O)[O-])cc1/C=N/Nc1nn[nH]n1 | 44.7µM* | ? | -6.2 | -6.6% | -5.6% | 16.2%
Cc1ccc(-n2nc(C)cc2NC(=O)CC#N)cc1 | 26.0% | -13.6% | -3.6 | 2.2% | 8.9% | 38.2%
O=c1oc2ccccc2c(O)c1Cc1cc(Cl)c2cccnc2c1O | nt | 31.6µM* | ? | ? | -35.9% | 25.0%
CCOC(=O)c1c(C)[nH]c(C)c1S(=O)(=O)N1CCCC(C(=O)NCc2cccc(OC)c2)C1 (configuration not stated) | -29.6%[59 µM] | -7.7% | nt | nt | -8.8% | 18.2%
O=C(NCc1n[nH]c(=S)n1-c1cccc(Cl)c1)c1ccc(S(=O)(=O)N2CCCC2)cc1 | ? | ? | nt | -7.8% | 89.1µM* | 18.7%
CC(=O)N1c2ccc(S(=O)(=O)N3CCCC3)cc2CC1C(=O)NCc1cccc(F)c1 (configuration not stated) | 29.4% | -10.9% | -15.7 | 23.8µM* | ? | -6.2%
Cc1ccccc1NC(=O)c1cc(N)ccc1N1CCCCC1 | 31.6µM* | ? | nt | -8.0% | ? | -4.7%
Nc1nnc(SCC(=O)OCC(=O)Nc2ccccc2)s1 | nt | 7.0% | -5.2 | -21.6% | -2.9% | 30.3%
Cc1ccccc1-c1nc(Nc2ccncc2)c2ccccc2n1 | -2.3%[0.501 µM] | nt | nt | nt | nt | nt
O=C(NN1C(=O)/C(=C/c2ccc(O)c([N+](=O)[O-])c2)SC1=S)c1ccccc1Cl | 14.1µM* | 35.5µM* | -79.1* | -24.8% | ? | ?
CC1Cc2ccccc2N1C(=O)c1ccc2nccnc2c1 (configuration not stated) | nt | -5.3% | -6.3 | 1.7% | -7.6% | 37.5%
CCOc1ccc(NC(=O)Cn2nnc(-c3ccc(C(N)=O)cc3)n2)cc1S(=O)(=O)N1CCCC1 | 79.4µM* | -7.5% | -5.6 | -4.8% | -22.6% | 5.7%
CCN(CC)c1ccc(NC2=C(Cl)C(=O)c3ccccc3C2=O)cc1 | 1.78µM* | 2.24µM* | -7.5 | -9.0% | 2.51µM* | 3.98µM*
COc1ccc(-n2c(=S)[nH]c3cc(C(=O)Nc4ccc(F)cc4)ccc3c2=O)c(OC)c1 | -10.3% | -15.5% | -12.9 | -7.1% | -26.6% | 25.1%
COc1ccccc1NC(=O)c1sc2nc(C)c(C(=O)Nc3ccc(C)cc3C)c(-c3ccco3)c2c1N | -5.2%[59 µM] | 0.5% | nt | nt | -8.5% | 38.9%
CN(CC1CCOCC1)C(=O)CC1C(=O)NCCN1CC(c1ccccc1)c1ccccc1 (configuration not stated) | 89.1µM* | -9.8% | -2.1 | -6.2% | -11.8% | 17.5%
Cc1cccc(OC(=O)CSc2nnc(CNC(=O)c3ccccc3)o2)c1C | -30.8%[59 µM] | -0.5% | nt | nt | -9.3% | 15.9%

Screening data (PubChem BioAssay)
